Compounds with a hit are over-represented: about 2.1% of the library has one in this group of screens.
PABP1 MLLE inh = inhibitors of microRNA-mediated deadenylation, human PABP1 MLLE binding; AID 588489; hit rate 0.36% among 360,000; P11940; GST-MLLE / FITC-PAM2 fluorescence polarization; inhibition, % at 20 µM; in the data active means inhibition above about 35%, passing the limit was not always enough;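 further: plate controls were DMSO wells with GST-MLLE for no effect and wells lacking GST-MLLE protein for full effect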
CendR NRP1 mod = modulators of CendR peptide binding to human neuropilin-1. hit rate 0.85% among 360,000. FAM-RPARPAR peptide binding to NRP-1, fluorescence polarization. O14786. inhibition, % at 25 µM;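 active means inhibition or corrected inhibition above about 18%, plus a signal ratio from 0.5 to 1.5, limit read from the data, passing the limit was not always enough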
eIF4H inh = inhibitors of RNA binding by human eIF4H | Q15056 | eIF4H fluorescence polarization binding assay | inhibition, % at 35 µM | hit rate 0.94% among 290,000 | AID 2012;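 further: calls also rest on retests at 20 µM and on dose response follow-up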
PABP polyA inh = blocks human PABP binding to poly(A) RNA; hit rate 1% among 290,000; inhibition, % at 35 µM; P11940; fluorescence polarization;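 further: calls also rest on retests at 20 µM and on dose response follow-up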
The depositor's hits bear a star. Unless noted, how the calls were made is not given here.

For O=C(NC(Cc1ccccc1)C(=O)O)/C(=C\c1ccco1)NC(=O)c1ccc(Br)cc1 (stereo unspecified) the results were PABP1 MLLE inh 7.2, CendR NRP1 mod -76.7, eIF4H inh 31.8 and PABP polyA inh 21.5.
For Cc1ccoc1C(=O)N1CCN(C(=O)c2occc2C)CC1 the results were PABP1 MLLE inh -3.8, CendR NRP1 mod 0.9, eIF4H inh 2.3 and PABP polyA inh 2.8.
For COc1ccc(CCCC(=O)N/N=C/c2ccccc2OC)cc1 the results were PABP1 MLLE inh 4.6, CendR NRP1 mod -3.2, eIF4H inh active and PABP polyA inh 62.8*.
For CC(C)CN(C(=O)CN1C(=O)NC(c2ccccc2)(c2ccccc2)C1=O)C1CCS(=O)(=O)C1 (stereo unspecified) the results were PABP1 MLLE inh 2.1 and CendR NRP1 mod 11.3.
For COc1ccccc1Cc1c(-c2cccc(Cl)c2)nc2ccc(Cl)cn12 the results were PABP1 MLLE inh -24.4 and CendR NRP1 mod -39.6.
Screening CCCc1ccc2c(C(F)(F)F)cc(C(F)(F)F)cc2n1 returned PABP1 MLLE inh 2.6 and CendR NRP1 mod -0.7.
For CCc1nc2ccc(C(=O)NCCCN3CCCC3=O)cn2c1N(CC)CCOC the results were PABP1 MLLE inh 4.8 and CendR NRP1 mod 2.5.
CC(C)CN1C=C2C(=O)C(C)(OC(=O)C3CCCC3)C(=O)C=C2C=C1c1ccsc1 (stereo unspecified) was read as PABP1 MLLE inh 3.5, CendR NRP1 mod -2.2, eIF4H inh 55.3 and PABP polyA inh 38.3*.
`O=C(CN1C(=O)/C(=C\c2ccco2)SC1=S)Nc1ccc(O)cc1C(=O)O` gave PABP1 MLLE inh -11.9, CendR NRP1 mod -118.9, eIF4H inh 79.2* and PABP polyA inh 117.2*.
`CC1CCC(NS(=O)(=O)c2ccc(Cl)nc2)CC1` (stereo unspecified) gave PABP1 MLLE inh 21.2 and CendR NRP1 mod 0.3.
Screening O=C1c2c(O)cccc2C(C2OC(CO)[C@@H](O)[C@H](O)[C@H]2O)c2cc(CO)cc(O)c21 (stereo partly specified) returned PABP1 MLLE inh -5.5 and CendR NRP1 mod 36.8*.
`CCC(C)(C)n1nnnc1CN(Cc1ccco1)Cc1cc2cc3c(cc2[nH]c1=O)OCO3` gave PABP1 MLLE inh 39.8*, CendR NRP1 mod -27.5, eIF4H inh -2.9 and PABP polyA inh 48.5.
Screening CN1CCN(S(=O)(=O)c2ccc(NC(=O)c3cccs3)cc2)CC1 returned PABP1 MLLE inh -7.1, CendR NRP1 mod 21.9*, eIF4H inh 0.3 and PABP polyA inh -8.8.
`CN(CC(=O)Nc1ccccc1Br)C(=O)CNC(=O)c1ccco1` gave PABP1 MLLE inh -1.4 and CendR NRP1 mod 1.4.
Screening O=C(O)CCC(=O)Nc1ccc(N2CCCCC2)c(C(=O)O)c1 returned PABP1 MLLE inh 3.0, CendR NRP1 mod -15.8, eIF4H inh -2.6 and PABP polyA inh -2.0.
For O=Cc1ccccc1-n1cncn1 the results were PABP1 MLLE inh 1.7, CendR NRP1 mod -1.3, eIF4H inh -5.1 and PABP polyA inh -7.6.
`O=C(NCCc1ccccc1)c1ccc(Br)o1` gave PABP1 MLLE inh 9.3, CendR NRP1 mod 24.0*, eIF4H inh -7.4 and PABP polyA inh 2.0.
O=C(CN1CCOCC1)NN=C1CCCCCCCCCCC1 was read as PABP1 MLLE inh 4.3, CendR NRP1 mod 10.7, eIF4H inh active and PABP polyA inh 57.1*.
`COc1ccccc1Nc1nc2ccc(C)cc2cc1C#N` gave PABP1 MLLE inh 0.4, CendR NRP1 mod 29.2*, eIF4H inh -0.6 and PABP polyA inh -4.9.
`CCOc1ccccc1OCC(=O)Nc1ccc(N2CCOCC2)cc1N1CCOCC1` gave PABP1 MLLE inh 19.5 and CendR NRP1 mod -4.3.
`Cn1ncc(Cl)c1C(=O)N1CCN(C23CC4CC(CC(C4)C2)C3)CC1` gave PABP1 MLLE inh -2.3, CendR NRP1 mod 2.9, eIF4H inh 8.6 and PABP polyA inh -0.7.
For O=C1C=C(O)c2cccc3cccc1c23 the results were PABP1 MLLE inh 70.2*, CendR NRP1 mod 41.2*, eIF4H inh 57.8* and PABP polyA inh 57.6*.
CCn1c(C)nc2cc(N)ccc21 was read as PABP1 MLLE inh 5.0, CendR NRP1 mod 9.9, eIF4H inh 11.6 and PABP polyA inh 16.3.
For N#Cc1c(SCC(=O)Nc2ccc(C(F)(F)F)cc2)sc2c(O)cc(=O)[nH]c12 the results were PABP1 MLLE inh -12.0, CendR NRP1 mod -9.0, eIF4H inh 16.0 and PABP polyA inh 7.7.
CC(=O)Nc1nc(-c2ccc(-c3ccccc3)cc2)cs1 was read as PABP1 MLLE inh -0.5 and CendR NRP1 mod 21.0*.
Screening O=c1[nH]c(CN2CCc3ccccc3C2)nc2ccccc12 returned PABP1 MLLE inh 40.7*, CendR NRP1 mod -8.5, eIF4H inh -1.8 and PABP polyA inh 1.3.
O=C(O)c1ccc(-n2cccc2/C=C2/SC(=O)N(CC(=O)N3CCCC3)C2=O)cc1 was read as PABP1 MLLE inh 6.1, CendR NRP1 mod -29.7, eIF4H inh 83.7* and PABP polyA inh 79.5*.
O=C(Nc1cccc(OC(F)(F)F)c1)[C@@H]1O[C@H](CO)[C@H](O)[C@H](O)[C@H]1O was read as PABP1 MLLE inh 15.2 and CendR NRP1 mod 8.6.
For CCN(Cc1ccncc1)C(=O)c1cc(COc2ccc(F)cc2F)on1 the results were PABP1 MLLE inh 0.4, CendR NRP1 mod 43.3*, eIF4H inh -6.3 and PABP polyA inh 0.4.
`CC12CCC(O)CC1=CCC1C2CCC2(C)C1CCC21CCC(=O)O1` (stereo unspecified) gave PABP1 MLLE inh -4.3, CendR NRP1 mod 6.4, eIF4H inh 11.7* and PABP polyA inh 66.1*.
`COc1ccc(-c2oc3ccc(-c4ccc5c(c4)OCO5)cc3c2-c2ccc(OC)nc2)cc1` gave PABP1 MLLE inh -0.9 and CendR NRP1 mod 26.6*.
`Cc1ccc([C@H]2C[C@H](n3cc(C4CC4)nn3)[C@@H](O)CN2CC2CCCCC2)cc1` gave PABP1 MLLE inh -5.9 and CendR NRP1 mod -11.3.
CC1Sc2ccc(S(=O)(=O)CCC(=O)N3CCc4ccccc43)cc2NC1=O (stereo unspecified) was read as PABP1 MLLE inh -7.8, CendR NRP1 mod -9.1, eIF4H inh 4.0 and PABP polyA inh 7.6.
`COc1ccc(CCn2c(C)cc3c(c2=O)C(c2ccncc2)C(C#N)=C(N)O3)cc1OC` (stereo unspecified) gave PABP1 MLLE inh 6.9, CendR NRP1 mod 18.7*, eIF4H inh -8.3 and PABP polyA inh -7.2.
For CCCC[n+]1ccn(C2=C([O-])c3ccccc3C(=O)/C2=N\S(=O)(=O)c2ccc(Br)cc2)c1 the results were PABP1 MLLE inh -0.6, CendR NRP1 mod 3.6, eIF4H inh 1.1 and PABP polyA inh 4.3.
Screening Cc1c(N=C2C=CC(=O)c3ccccc32)c(=O)n(-c2ccccc2)n1C returned PABP1 MLLE inh 30.8, CendR NRP1 mod 37.7*, eIF4H inh -2.1 and PABP polyA inh -1.7.
For COc1ccc2cc(C#N)c(NC(C)C)nc2c1 the results were PABP1 MLLE inh 5.5, CendR NRP1 mod 5.1, eIF4H inh -6.6 and PABP polyA inh -8.4.

Source: PubChem
